# Measurements reported in PubChem BioAssay.
# The source made the active and inactive calls.
# Columns and labels:
# Albumin (Bos taurus) = Albumin (Bos taurus) (UniProt P02769); experiment: bovine serum albumin binders on microarray, profiling panel, artefact control for SMM control protein annotation, biochemical, small-molecule microarray, Alexa647 label, 635/667 nm fluorescence (AID 1118); conditions: BSA-A647 binding, fluorescence 635 nm, higher = more signal;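 note: score merges 667 nm emission intensity and signal-to-noise per printed compound spot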
# [1] = small-molecule microarray binders of probe aXIP, primary screen, biochemical, NeuroSMM set, 635/667 nm fluorescence (AID 1119); conditions: higher = more signal, called active from +8 up or from −8 down;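 note: probe is the protein aXip251-270 applied at 1 µg/mL to compound-printed slides; binding of probe to printed compounds measured as 667 nm fluorescence plus signal to noise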
# [2] = small-molecule binders of probe aNOTCH3, primary screen, biochemical, small-molecule microarray, 635/667 nm fluorescence (AID 1120); conditions: higher = more signal;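 note: probe is a biotin-tagged antibody raised against NOTCH3 rather than NOTCH3 protein; score merges spot fluorescence near 667 nm with spot signal to noise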
# [3] = small-molecule binders of probe aNOTCH2, primary screen, biochemical, small-molecule microarray, 635/667 nm fluorescence (AID 1121); conditions: higher = more signal;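 note: score merges feature fluorescence read at 667 nm with its signal to noise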
# [4] = target: Carbonic anhydrase 2 (Homo sapiens) (UniProt P00918); experiment: CAII small-molecule binders, profiling panel, biochemical, small-molecule microarray, Alexa647-labelled CAII (AID 1122); conditions: CAII-A647 binding fluorescence, higher = more signal
# [5] = COS7 lysate on small-molecule microarray, probe aHis, 635 nm (AID 1123); conditions: COS7 cell lysate, fluorescence, higher = more signal;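 note: z-score combines 667nm fluorescence intensity with signal-to-noise per printed compound spot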
# [6] = compound binding in COS7 lysate, probe aLAP1, primary screen, cell lysate, small-molecule microarray (AID 1124); conditions: probe aLAP1, fluorescence, higher = more signal;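 note: lysate comes from COS7 cells expressing LAP1 and is applied at 0.3 µg/mL; score merges spot fluorescence near 667 nm with signal-to-noise over triplicate slides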
# Sam68 (KHDRBS1) = experiment: Sam68 small-molecule binders, primary screen, biochemical, small-molecule microarray, 635 nm fluorescence (AID 1125); conditions: small-molecule microarray binding, higher = more signal;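 note: score merges 667 nm channel intensity with signal to noise over triplicate slides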
# [7] = tested on: Chordin-like protein 2 (CHRDL2); experiment: CHRDL2 small-molecule binders, primary screen, biochemical, small-molecule microarray, 635 nm fluorescence (AID 1126); conditions: small-molecule microarray binding, fluorescence 635 nm; higher = more signal;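 note: printed compound slides probed with Chrdl2 protein at 4 µg/mL for 1 h at 4 C; score merges 667 nm emission intensity with signal to noise over three replicate slides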
# [8] = target: Concanavalin-A (Canavalia ensiformis) (UniProt P02866); experiment: ConA small-molecule binders, primary screen, artefact control for SMM control protein annotation, biochemical, small-molecule microarray, Alexa647 label, 635 nm (AID 1127); conditions: ConA-A647 binding fluorescence, higher = more signal;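 note: z combines 667 nm emission intensity with signal-to-noise across three replicate slides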
# Chain of Concanavalin-A (Canavalia ensiformis) (P02866 whole entry, looked up): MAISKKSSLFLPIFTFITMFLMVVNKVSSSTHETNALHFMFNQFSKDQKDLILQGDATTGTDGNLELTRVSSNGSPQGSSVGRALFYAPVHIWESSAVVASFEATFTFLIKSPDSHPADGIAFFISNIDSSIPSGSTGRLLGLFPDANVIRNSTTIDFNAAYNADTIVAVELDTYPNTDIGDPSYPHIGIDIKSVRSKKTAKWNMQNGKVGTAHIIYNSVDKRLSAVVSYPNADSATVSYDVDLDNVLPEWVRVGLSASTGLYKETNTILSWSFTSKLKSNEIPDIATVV
# Chain of Albumin (Bos taurus) (P02769 whole entry, looked up): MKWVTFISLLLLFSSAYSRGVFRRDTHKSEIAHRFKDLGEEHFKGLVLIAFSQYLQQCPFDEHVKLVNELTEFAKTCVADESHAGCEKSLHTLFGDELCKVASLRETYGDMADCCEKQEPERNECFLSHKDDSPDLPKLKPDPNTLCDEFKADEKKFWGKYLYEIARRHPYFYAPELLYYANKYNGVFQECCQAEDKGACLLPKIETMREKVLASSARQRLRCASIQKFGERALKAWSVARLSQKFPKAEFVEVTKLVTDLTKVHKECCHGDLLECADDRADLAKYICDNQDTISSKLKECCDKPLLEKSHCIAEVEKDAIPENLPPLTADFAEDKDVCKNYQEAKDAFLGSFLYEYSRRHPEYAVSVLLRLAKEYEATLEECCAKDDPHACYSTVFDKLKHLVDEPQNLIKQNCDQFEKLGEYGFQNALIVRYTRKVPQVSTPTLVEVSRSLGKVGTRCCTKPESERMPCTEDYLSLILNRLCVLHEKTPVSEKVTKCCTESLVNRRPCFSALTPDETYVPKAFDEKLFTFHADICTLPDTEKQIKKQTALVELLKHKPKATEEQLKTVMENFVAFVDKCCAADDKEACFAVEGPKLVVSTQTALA
Structure (SMILES),composite z-score (Albumin (Bos taurus)),composite Z-score [1],composite z-score [2],composite z-score [3],composite z-score [4],composite z-score [5],composite z-score [6],composite z-score (Sam68 (KHDRBS1)),composite z-score [7],composite z-score [8]
C=CCOC(=O)[C@H]1[C@@H]2C(=O)O[C@@H](c3ccccc3)[C@@H](c3ccccc3)N2[C@@H](c2ccc(OCCOC(=O)[C@@H]3C[C@@H]4C(=O)N[C@@H](CCCC[N+](C)(C)C)C(=O)N4[C@@H]3c3ccc(O)cc3)cc2)[C@]12C(=O)Nc1ccccc12,0.0987,0.0848 (inactive),0.011,-0.171,0.624,0.875,0.284,1.31,1.08,1.12
[N-]=[N+]=NCc1ccccc1[C@H]1OC(c2ccc(OCCCO)cc2)=N[C@@]1(Cc1ccccc1)C(=O)NCc1ccccc1,0.882,-0.157 (inactive),0.0884,-0.283,0.448,2.88,0.444,1.26,0.547,0.824
CCOC(=O)[C@H]1CC=C2CC1C(=O)N1CCC[C@@H]1[C@@H]2O[Si](C)(C)C(C)(C)C (stereo not given in full),-0.0458,0.131 (inactive),-0.213,-0.161,-0.386,0.168,-0.407,-0.0813,-0.287,-2.28
COC(=O)c1c(CC[C@@H](CO)NC(=O)N2CCC[C@H]2Cn2cc(-c3ccccn3)nn2)oc(C(C)=O)c1C(=O)OC,0.453,0.294 (inactive),-0.118,-0.171,0.428,0.043,0.274,0.882,-0.394,0.419
COCCn1c(C(=O)N2CCCC2)cc2c1C[C@H]1CN(C(=O)c3ccccc3)[C@@](Cc3ccc(F)cc3)(C(=O)OC)[C@@H]21,1.02,2 (inactive),0.309,0.11,0.827,2.96,0.406,1.32,-0.364,1
CCCCCN1CC=CC23O[C@@H]4/C=C\CCCOC(=O)C4[C@H]2C(=O)N(C(CO)C(C)C)[C@@H]3C1=O (stereo not given in full),1,0.586 (inactive),-0.139,-0.14,0.819,-0.168,-0.12,-0.656,-0.718,-0.574
COC(=O)c1c(CC[C@@H](CO)NC(=O)N[C@@H](C)Cn2cc(C3(O)CCCCC3)nn2)oc(C(C)=O)c1C(=O)OC,0.0745,0.502 (inactive),0.0596,-0.0466,0.421,0.377,-0.0869,1.29,1.02,1.02
CCOC(=O)[C@H]1C/C=C/C[C@H](C(=O)OCC)C(=O)O[C@H]2[C@@H](OC)O[C@H](CO)[C@@H](OC(=O)Nc3cccc(F)c3)[C@@H]2OC1=O,0.407,0.46 (inactive),1.06,0.0593,0.66,1.86,0.903,1.19,0.306,0.189
CCOC(=O)C1=CCC(c2ccccc2)N(S(=O)(=O)CC[Si](C)(C)C)C1 (stereo not given),-0.149,0.0503 (inactive),-0.392,-0.188,-0.35,-0.177,-0.0394,-0.717,0.165,-0.0238
NCCCCCNC(=O)[C@@H]1C[C@@H]2C(=O)N[C@@H](Cc3ccccc3)C(=O)N2[C@@H]1c1cccc(OCCO)c1,0.654,0.376 (inactive),0.0087,-0.112,0.698,1.18,0.463,0.861,-0.0335,1.05
O=C1c2ccccc2[C@](Cc2ccccc2I)(C(=O)NC2CC2)[C@H](c2ccc(CO)cc2)N1Cc1ccccc1,-0.213,0.476 (inactive),-0.0055,-0.0495,0.711,1.7,0.478,0.512,-0.0374,0.894
CCOC1=C2C(CN(S(=O)(=O)c3ccc(C)cc3)C2c2ccc(C)cc2)C2C(=O)N(c3ccccc3)C(=O)C2C1 (stereo not given),0.453,0.0045 (inactive),0.24,-0.0665,0.676,1.58,0.377,0.814,0.479,0.654
O=C1O[C@@H](c2ccccc2)[C@@H](c2ccccc2)N2[C@@H](c3ccc(OCCO)cc3)[C@]3(C(=O)Nc4ccccc43)[C@@H](C(=O)NC[C@H](O)c3ccccc3)[C@H]12,0.393,0.312 (inactive),0.0519,-0.0649,0.549,1.67,0.759,0.989,0.895,0.999
C=CCC(OC(C)=O)[C@@H]1[C@@H](N(Cc2ccc(-c3ccccc3)cc2)C(=O)Cc2ccc(F)cc2)c2cc(OCCCO)ccc2N1C(=O)c1ccc(-c2ccccc2)cc1 (stereo not given in full),0.127,-0.405 (inactive),0.0905,-0.141,-0.249,-0.338,0.0362,0.0072,0.528,-0.136
O=C1NC(=O)C2C1C=CC(C(O)c1ccccc1)N2Nc1ccc(Cl)cc1Cl (stereo not given),0.885,-0.199 (inactive),0.405,-0.0974,0.574,3.18,1.23,1.33,-0.238,1.1
CN1C(=O)[C@]2(Cc3ccccc3)N=C(c3ccc(OCCCO)cc3)O[C@@H]2c2ccccc21,0.18,0.307 (inactive),0.0927,-0.0734,0.635,2.51,0.824,1.29,0.572,0.953

Structure (SMILES),composite z-score (Albumin (Bos taurus)),composite Z-score [1],composite z-score [2],composite z-score [3],composite z-score [4],composite z-score [5],composite z-score [6],composite z-score (Sam68 (KHDRBS1)),composite z-score [7],composite z-score [8]
COCCOC(=O)N1C(=O)[C@@]2(c3cc(C#Cc4ccc(OC)cc4)ccc31)[C@H](c1ccc(O)cc1)N1[C@H](c3ccccc3)[C@H](c3ccccc3)OC(=O)[C@H]1[C@@H]2C(=O)NC[C@H](O)c1ccccc1,0.298,0.434 (inactive),0.385,-0.0878,0.317,1.04,0.693,1.29,0.374,1.17
COc1ccc(C(=O)O[C@H]2CC[C@]3(C)C4=C(CCC3C2(C)C)[C@]2(C)CC[C@H]([C@H](C)CCCC(C)C)[C@@]2(C)CC4)cc1 (stereo not given in full),0.12,-0.482 (inactive),0.236,-0.149,-0.008,0.688,0.064,0.154,0.575,0.447
OC([C@@H]1CC(c2ccccc2)=NO1)[C@H]1CC(c2ccccc2)=NO1 (stereo not given in full),0.558,-0.227 (inactive),-0.0465,-0.0859,-0.11,-0.262,-0.105,-0.285,0.191,-0.363
Cc1ccc(S[C@]2(C(=O)NCCN3CCOCC3)CC(=O)N(Cc3ccccc3)[C@@H]2c2ccc(CO)cc2I)cc1,0.285,0.994 (inactive),-0.165,-0.14,0.667,1.43,0.202,-0.388,-1.59,-0.112
CC(C)c1ccc(NN2C(C(O)C(c3ccccc3)c3ccccc3)C=CC3C(=O)N(c4ccccc4)C(=O)C32)cc1 (stereo not given),0.933,-0.136 (inactive),0.424,0.101,0.797,2.74,0.902,1.32,-0.348,1.14
COc1ccc([C@H]2C[C@H]3C(Br)=C[C@@H]2C(=O)[C@]32CO2)cc1,-1.13,-0.624 (inactive),-0.176,-0.075,-0.539,-0.442,-0.0737,-0.99,0.736,0.125
CC(C)C[C@@H]1NC(=O)[C@H]2C[C@@H](C(=O)NCCCCCCN(C)C)[C@@H](c3ccc(O)cc3)N2C1=O,-0.581,0.531 (inactive),0.0293,-0.112,0.479,2.03,0.588,1.32,1.29,1.17
[N-]=[N+]=NCc1ccccc1C[C@]1(C(=O)NCC(O)CO)N=C(c2ccc(OCCCO)cc2)O[C@H]1c1ccccc1 (stereo not given in full),0.922,-0.321 (inactive),0.062,-0.0596,0.698,2.57,0.108,-0.236,-0.911,-0.916
CCOC(=O)C=Cc1cc([N+](=O)[O-])ccc1O,-0.307,-0.26 (inactive),0.0209,-0.0162,0.802,0.751,0.422,0.471,-1.26,-0.0123
COc1ccc([Si](C)(C)[C@H]2[C@H](CCO)O[C@@]3(C(=O)N(C)c4c(Br)cc(C)cc43)[C@@H]2C)cc1,-0.094,-0.303 (inactive),-0.0596,-0.0793,0.473,1,0.0847,0.953,0.344,1.07
COCCOC(=O)N1C(=O)[C@@]2(c3cc(C#CC4=CCCCC4)ccc31)[C@H](C(N)=O)[C@H]1C(=O)O[C@H](c3ccccc3)[C@H](c3ccccc3)N1[C@@H]2c1ccc(OCCO)cc1,0.588,0.362 (inactive),-0.315,-0.259,0.348,0.763,0.481,1.3,0.0151,0.459
C=C/C=C/[C@H]1C(=C)CN([C@@H](Cc2ccccc2)C(=O)OC)[C@@H]1[C@H](O)Cc1ccccc1,-0.668,-0.624 (inactive),-0.235,-0.195,-0.174,0.25,0.161,-0.24,-0.0454,-0.243
COC(=O)[C@@]1(Cc2ccccc2)[C@H]2c3cc(C(=O)N4CCCC4)n(Cc4nc5ccccc5[nH]4)c3C[C@H]2CN1C(=O)c1ccccc1,1.03,0.579 (inactive),0.537,0.404,0.653,3.34,0.988,1.3,-0.72,0.912
C=CCC(OC(C)=O)[C@@H]1[C@@H](N(Cc2ccc(-c3cccc(C(F)(F)F)c3)o2)C(=O)Cc2ccc(F)cc2)c2cc(OCCCO)ccc2N1C(=O)Cc1ccc(OC)cc1 (stereo not given in full),-0.0141,-0.105 (inactive),-0.0918,-0.124,-0.498,-1,-0.348,-3.75,0.149,-1.29
COc1ccc([Si](C)(C)[C@@H]2[C@@H](CC(=O)N3Cc4ccccc4C[C@H]3CO)O[C@]3(C(=O)N(C)c4c(Br)cc(C)cc43)[C@H]2C)cc1,0.494,0.136 (inactive),0.0562,-0.164,0.574,0.498,0.172,1.31,1.11,1.13
